Assay in all cases: DAPPL (digital affinity profiling via proximity ligation, sequencing); 10 mM Tris-HCl pH 7.5, 50 mM NaCl, 1 mM DTT, 4% glycerol, room temperature, 30 min; GST-TFs on glutathione beads, 16-mer random dsDNA library, 0.1% formaldehyde crosslink after washing; high values mean tight binding
Conditions in all cases: protein: recombinant; tags: N-terminal GST; dsDNA, one strand shown

One assay concerns the target T1, FLI1 (Homo sapiens, UniProt Q01543 1-452).
T1 sequence: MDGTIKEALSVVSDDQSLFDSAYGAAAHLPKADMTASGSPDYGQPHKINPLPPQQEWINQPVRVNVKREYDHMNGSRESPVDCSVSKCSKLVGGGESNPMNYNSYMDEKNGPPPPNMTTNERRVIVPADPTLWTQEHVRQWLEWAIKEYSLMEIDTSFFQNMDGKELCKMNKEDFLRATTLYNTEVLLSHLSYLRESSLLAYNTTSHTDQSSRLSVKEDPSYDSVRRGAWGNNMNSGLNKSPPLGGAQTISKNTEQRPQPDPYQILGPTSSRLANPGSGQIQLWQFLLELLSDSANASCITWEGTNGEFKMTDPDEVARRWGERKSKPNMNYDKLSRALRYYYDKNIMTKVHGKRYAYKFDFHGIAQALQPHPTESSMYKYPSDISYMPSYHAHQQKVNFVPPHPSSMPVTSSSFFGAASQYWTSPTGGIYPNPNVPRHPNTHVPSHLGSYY
The procedure, abridged:
(§1)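 Human transcription factors fused to GST were expressed in yeast, captured on glutathione beads, given DNA barcodes and pooled with a GST-only negative control. Pools were incubated with 200 nmole of a 16-mer random double-stranded DNA library in Tris/NaCl/DTT/glycerol buffer at room temperature for 30 min. They were then washed, crosslinked with 0.1% formaldehyde, proximity-ligated (BsaI/T4 ligase, 1 h, 37 °C), PCR-amplified and sequenced on an Illumina NextSeq500. Binding signal is each 6-mer's read frequency for a factor divided by its frequency for the GST control.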

Another assay has as its target T2, ELK1 (Homo sapiens, UniProt P19419 1-428).
T2 sequence: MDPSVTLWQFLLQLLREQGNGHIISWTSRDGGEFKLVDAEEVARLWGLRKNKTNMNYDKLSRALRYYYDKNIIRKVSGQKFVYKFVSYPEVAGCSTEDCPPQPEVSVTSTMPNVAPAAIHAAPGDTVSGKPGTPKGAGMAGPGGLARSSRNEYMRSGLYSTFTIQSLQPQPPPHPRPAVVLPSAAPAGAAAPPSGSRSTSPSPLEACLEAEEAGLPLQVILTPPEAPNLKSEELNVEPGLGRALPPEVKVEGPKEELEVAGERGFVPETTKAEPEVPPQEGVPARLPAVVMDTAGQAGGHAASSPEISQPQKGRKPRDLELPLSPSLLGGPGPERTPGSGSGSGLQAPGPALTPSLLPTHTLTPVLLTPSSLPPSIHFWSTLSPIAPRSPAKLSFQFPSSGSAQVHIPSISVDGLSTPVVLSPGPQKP
The procedure, abridged: as §1

Another assay has as its target T3, GABPA (Homo sapiens, UniProt Q06546 1-454).
T3 sequence: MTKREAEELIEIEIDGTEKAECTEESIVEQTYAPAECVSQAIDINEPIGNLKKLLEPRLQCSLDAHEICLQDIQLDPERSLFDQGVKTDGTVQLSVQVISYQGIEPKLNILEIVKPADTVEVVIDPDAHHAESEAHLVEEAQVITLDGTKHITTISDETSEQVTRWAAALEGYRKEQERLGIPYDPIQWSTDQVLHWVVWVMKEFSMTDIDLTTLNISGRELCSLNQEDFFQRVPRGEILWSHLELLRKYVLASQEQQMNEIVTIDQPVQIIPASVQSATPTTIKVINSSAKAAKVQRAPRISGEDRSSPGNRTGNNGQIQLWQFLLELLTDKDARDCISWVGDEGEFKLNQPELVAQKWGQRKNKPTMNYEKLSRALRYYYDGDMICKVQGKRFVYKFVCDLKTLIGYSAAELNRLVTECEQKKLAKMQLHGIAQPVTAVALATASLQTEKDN
The method in brief:
as §1

The next assay addresses T4, ERG (Homo sapiens, UniProt P11308 1-479).
T4 sequence: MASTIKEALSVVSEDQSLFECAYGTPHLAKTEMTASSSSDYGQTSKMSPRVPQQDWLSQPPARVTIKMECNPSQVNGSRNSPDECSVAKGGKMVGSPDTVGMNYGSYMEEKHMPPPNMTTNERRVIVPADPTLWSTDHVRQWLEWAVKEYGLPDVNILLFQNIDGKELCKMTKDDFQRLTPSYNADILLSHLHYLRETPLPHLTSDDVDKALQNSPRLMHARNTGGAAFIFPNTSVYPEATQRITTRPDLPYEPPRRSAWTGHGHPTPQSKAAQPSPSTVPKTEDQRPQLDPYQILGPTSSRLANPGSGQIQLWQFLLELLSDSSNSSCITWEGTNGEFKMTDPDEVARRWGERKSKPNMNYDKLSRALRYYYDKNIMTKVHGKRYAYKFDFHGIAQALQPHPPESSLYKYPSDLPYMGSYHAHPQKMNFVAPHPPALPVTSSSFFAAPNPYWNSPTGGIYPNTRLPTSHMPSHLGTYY
The method in brief:
as §1

The next assay concerns the target ELF1 (Homo sapiens, UniProt P32519 1-619). The method in brief:
as §1

For another assay, the target named is T5, EHF (Homo sapiens, UniProt Q9NZC4 1-300).
T5 sequence: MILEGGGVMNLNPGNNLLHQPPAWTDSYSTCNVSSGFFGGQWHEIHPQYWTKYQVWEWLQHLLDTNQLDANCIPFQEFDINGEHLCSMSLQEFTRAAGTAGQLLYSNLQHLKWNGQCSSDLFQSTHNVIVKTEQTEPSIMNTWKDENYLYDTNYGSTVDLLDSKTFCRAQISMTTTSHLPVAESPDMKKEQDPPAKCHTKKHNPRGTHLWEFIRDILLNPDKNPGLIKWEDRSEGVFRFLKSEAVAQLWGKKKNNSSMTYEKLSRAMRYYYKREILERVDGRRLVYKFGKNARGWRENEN
The method in brief: as §1

A further assay concerns the target SPI1 (Homo sapiens, UniProt P17947 1-270). The procedure, abridged: as §1
A further assay deals with SPIB (Homo sapiens, UniProt Q01892 1-262). The method in brief: as §1
Chain of SPIB (Q01892 whole entry): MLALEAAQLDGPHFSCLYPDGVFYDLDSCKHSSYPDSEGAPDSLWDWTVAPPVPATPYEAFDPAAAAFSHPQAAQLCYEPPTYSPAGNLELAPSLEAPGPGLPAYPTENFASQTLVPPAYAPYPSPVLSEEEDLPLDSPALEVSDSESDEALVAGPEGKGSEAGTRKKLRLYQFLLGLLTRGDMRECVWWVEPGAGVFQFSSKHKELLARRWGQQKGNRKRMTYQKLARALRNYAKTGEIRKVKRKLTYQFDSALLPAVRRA
The target of a further assay is T6, ELK3 (Homo sapiens, UniProt P41970 1-407).
T6 sequence: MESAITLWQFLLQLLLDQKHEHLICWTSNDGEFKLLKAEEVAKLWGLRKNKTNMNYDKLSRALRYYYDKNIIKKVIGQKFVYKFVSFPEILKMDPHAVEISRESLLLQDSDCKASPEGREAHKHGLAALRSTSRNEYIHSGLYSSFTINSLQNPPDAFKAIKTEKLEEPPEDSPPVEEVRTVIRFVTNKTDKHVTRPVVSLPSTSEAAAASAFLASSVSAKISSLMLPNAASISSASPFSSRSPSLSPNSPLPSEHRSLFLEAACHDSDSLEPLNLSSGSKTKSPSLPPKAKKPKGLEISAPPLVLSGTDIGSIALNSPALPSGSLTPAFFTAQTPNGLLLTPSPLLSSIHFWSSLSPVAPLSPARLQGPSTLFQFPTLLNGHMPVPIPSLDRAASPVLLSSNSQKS
The procedure, abridged: as §1

Chain of ELF1 (P32519 whole entry): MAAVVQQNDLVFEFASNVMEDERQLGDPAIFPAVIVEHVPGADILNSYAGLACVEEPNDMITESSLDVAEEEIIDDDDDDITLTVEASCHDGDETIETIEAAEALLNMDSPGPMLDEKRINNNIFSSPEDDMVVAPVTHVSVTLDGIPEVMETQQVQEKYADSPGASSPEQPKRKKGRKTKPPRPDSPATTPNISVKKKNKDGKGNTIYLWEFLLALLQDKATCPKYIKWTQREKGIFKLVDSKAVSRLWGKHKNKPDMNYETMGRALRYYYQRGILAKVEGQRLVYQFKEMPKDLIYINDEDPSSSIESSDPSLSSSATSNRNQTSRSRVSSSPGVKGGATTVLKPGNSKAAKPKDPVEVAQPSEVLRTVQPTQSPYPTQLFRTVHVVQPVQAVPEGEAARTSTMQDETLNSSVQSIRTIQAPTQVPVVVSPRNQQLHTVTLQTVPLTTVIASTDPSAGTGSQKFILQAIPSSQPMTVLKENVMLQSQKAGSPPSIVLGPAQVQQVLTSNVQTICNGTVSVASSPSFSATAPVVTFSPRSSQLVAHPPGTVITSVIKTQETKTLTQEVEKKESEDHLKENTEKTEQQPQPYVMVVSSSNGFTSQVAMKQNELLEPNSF

As for GGCTCA, the binding signal in the assay with FLI1 was 1.22 fold enrichment (6-mer frequency, TF over GST control); in the assay with ELK1, 1.38 fold enrichment (6-mer frequency, TF over GST control); in the assay with GABPA, 1.32 fold enrichment (6-mer frequency, TF over GST control); with ERG it was 1.33 fold enrichment (6-mer frequency, TF over GST control); with ELF1, 1.34 fold enrichment (6-mer frequency, TF over GST control); in the assay with EHF, 1.23 fold enrichment (6-mer frequency, TF over GST control). Further, the binding signal with SPI1 is 1.24 fold enrichment (6-mer frequency, TF over GST control); with SPIB, 1.24 fold enrichment (6-mer frequency, TF over GST control); with ELK3 it was 1.23 fold enrichment (6-mer frequency, TF over GST control).
In the case of ACGACT, the binding signal with FLI1 is 1.27 fold enrichment (6-mer frequency, TF over GST control); with ELK1, 1.28 fold enrichment (6-mer frequency, TF over GST control); with GABPA it was 1.36 fold enrichment (6-mer frequency, TF over GST control); with ERG, 1.24 fold enrichment (6-mer frequency, TF over GST control); with ELF1, 1.19 fold enrichment (6-mer frequency, TF over GST control); with EHF it was 1.17 fold enrichment (6-mer frequency, TF over GST control). The binding signal is 1.27 fold enrichment (6-mer frequency, TF over GST control) in the assay with SPI1; 1.17 fold enrichment (6-mer frequency, TF over GST control) with SPIB; 1.24 fold enrichment (6-mer frequency, TF over GST control) with ELK3.
For the sequence TATATT, the binding signal in the assay with FLI1 is 1.34 fold enrichment (6-mer frequency, TF over GST control); with ELK1, 1.33 fold enrichment (6-mer frequency, TF over GST control); in the assay with GABPA, 1.47 fold enrichment (6-mer frequency, TF over GST control); with ERG, 1.41 fold enrichment (6-mer frequency, TF over GST control); with ELF1 it was 1.47 fold enrichment (6-mer frequency, TF over GST control); with EHF it was 1.43 fold enrichment (6-mer frequency, TF over GST control). The binding signal with SPI1 was 1.3 fold enrichment (6-mer frequency, TF over GST control); with SPIB it was 1.34 fold enrichment (6-mer frequency, TF over GST control); in the assay with ELK3, 1.3 fold enrichment (6-mer frequency, TF over GST control).
For CTCCAC, the binding signal with FLI1 is 1.56 fold enrichment (6-mer frequency, TF over GST control); with ELK1 it was 1.41 fold enrichment (6-mer frequency, TF over GST control); with GABPA, 1.46 fold enrichment (6-mer frequency, TF over GST control); in the assay with ERG, 1.37 fold enrichment (6-mer frequency, TF over GST control); with ELF1 it was 1.38 fold enrichment (6-mer frequency, TF over GST control); with EHF it was 1.32 fold enrichment (6-mer frequency, TF over GST control). Moreover, the binding signal was 1.55 fold enrichment (6-mer frequency, TF over GST control) with SPI1; 1.32 fold enrichment (6-mer frequency, TF over GST control) with SPIB; 1.54 fold enrichment (6-mer frequency, TF over GST control) with ELK3.
With GCCTCG, the binding signal with FLI1 is 1.41 fold enrichment (6-mer frequency, TF over GST control); with ELK1 it was 1.26 fold enrichment (6-mer frequency, TF over GST control); with GABPA it was 1.34 fold enrichment (6-mer frequency, TF over GST control); with ERG it was 1.45 fold enrichment (6-mer frequency, TF over GST control); in the assay with ELF1 it was 1.42 fold enrichment (6-mer frequency, TF over GST control); with EHF, 1.3 fold enrichment (6-mer frequency, TF over GST control). The binding signal was 1.21 fold enrichment (6-mer frequency, TF over GST control) with SPI1; 1.19 fold enrichment (6-mer frequency, TF over GST control) with SPIB; 1.26 fold enrichment (6-mer frequency, TF over GST control) in the assay with ELK3.
For the sequence TCTTGT, the binding signal with FLI1 was 1.48 fold enrichment (6-mer frequency, TF over GST control); with ELK1 it was 1.64 fold enrichment (6-mer frequency, TF over GST control); with GABPA it was 1.53 fold enrichment (6-mer frequency, TF over GST control); with ERG it was 1.54 fold enrichment (6-mer frequency, TF over GST control); in the assay with ELF1 it was 1.53 fold enrichment (6-mer frequency, TF over GST control); with EHF it was 1.57 fold enrichment (6-mer frequency, TF over GST control). The binding signal with SPI1 was 1.5 fold enrichment (6-mer frequency, TF over GST control); with SPIB it was 1.55 fold enrichment (6-mer frequency, TF over GST control); in the assay with ELK3, 1.58 fold enrichment (6-mer frequency, TF over GST control).
As for ATCTTC, the binding signal in the assay with FLI1 was 1.68 fold enrichment (6-mer frequency, TF over GST control); in the assay with ELK1 it was 1.52 fold enrichment (6-mer frequency, TF over GST control); with GABPA, 1.48 fold enrichment (6-mer frequency, TF over GST control); with ERG, 1.51 fold enrichment (6-mer frequency, TF over GST control); with ELF1 it was 1.64 fold enrichment (6-mer frequency, TF over GST control); in the assay with EHF it was 1.46 fold enrichment (6-mer frequency, TF over GST control). The binding signal was 1.52 fold enrichment (6-mer frequency, TF over GST control) with SPI1; 1.6 fold enrichment (6-mer frequency, TF over GST control) in the assay with SPIB; 1.59 fold enrichment (6-mer frequency, TF over GST control) in the assay with ELK3.
For the sequence ATTTAT, the binding signal in the assay with FLI1 was 1.41 fold enrichment (6-mer frequency, TF over GST control); with ELK1 it was 1.48 fold enrichment (6-mer frequency, TF over GST control); with GABPA, 1.35 fold enrichment (6-mer frequency, TF over GST control); in the assay with ERG, 1.33 fold enrichment (6-mer frequency, TF over GST control); with ELF1, 1.32 fold enrichment (6-mer frequency, TF over GST control); in the assay with EHF, 1.45 fold enrichment (6-mer frequency, TF over GST control). Also, the binding signal with SPI1 was 1.43 fold enrichment (6-mer frequency, TF over GST control); with SPIB, 1.46 fold enrichment (6-mer frequency, TF over GST control); in the assay with ELK3, 1.49 fold enrichment (6-mer frequency, TF over GST control).

(Values after PMC7862700, “An all-to-all approach to the identification of sequence-specific readers for epigenetic DNA modifications on cytosine”.)
